High-throughput results deposited in PubChem by National Center for Advancing Translational Sciences (NCATS).
Nrf2 block = Nrf2 qHTS screen for inhibitors. A549 ARE-Fluc reporter, luciferase luminescence, 18-24 h. Potency, µM (series often up to 46 µM), usual class: inhibitors. 2.1% of 360,000 active. AID 504444, 2011; further: nearly all actives have a fitted effect of over 60% in size
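Cells were seeded and rested 2 h, then exposed to compounds for 18-24 h. CellTiter-Fluor was read first as a viability measure. BugLite was added 15 min before the final luminescent read of ARE-luciferase activity in A549 cells.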
ClpP mod = qHTS Assay for Activators of ClpP | ATP-dependent Clp protease proteolytic subunit (Bacillus subtilis (strain 168)), P80244 | purified B. subtilis ClpP, FRET peptide cleavage, 20 min | Potency, µM (titrated, usually from 57.5 µM) | 1.9% of 340,000 active; active means well fitted falling curve with a large enough effect; inconclusive means small, poorly fitted or top-dose-only effect; inactive means no such curve, though single readings can be large or run the other way; further: the source files actives as falling curves though it sought activators and does not explain the sign; nearly all actives have a fitted effect of over 65% in size
Target sequence (P80244 whole entry, looked up): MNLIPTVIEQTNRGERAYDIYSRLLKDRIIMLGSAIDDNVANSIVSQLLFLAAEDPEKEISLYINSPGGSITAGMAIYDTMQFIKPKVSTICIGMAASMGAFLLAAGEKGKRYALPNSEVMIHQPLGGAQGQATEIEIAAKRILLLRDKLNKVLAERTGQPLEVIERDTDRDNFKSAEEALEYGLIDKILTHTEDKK
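FRET quenching reversal measured ClpP activation: 10 microg/mL B. subtilis ClpP at pH 8 with the FRET-FV decapeptide, read at 430 nm after 320 nm excitation. The 20-min minus 0-min signal was scaled between DMSO/no-enzyme wells and ADEP (5.8 microM final).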
A549 viability = Nrf2 qHTS screen for inhibitors: counterscreen for cytotoxicity. A549 ARE-Fluc cells, CellTiter-Fluor viability, 18-24 h. Potency, µM (highest dose often 46 µM), most hits filed as inhibitors. 0.16% of 390,000 active
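A549 ARE_Fluc cells in 5% FBS OPTI-MEM were exposed to compounds in concentration-response for 18-24 h at 37 deg C. Viability was read by CellTiter-Fluor fluorescence (Ex 405/Em 525) after 30 min, before the luciferase read.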
miR-21 reporter = qHTS Assay for Modulators of miRNAs and/orActivators of miR-21; HeLa miR-21 FLuc reporter, luciferase, 48 h; Potency, µM (titrated, usually from 38.3 µM), usual class: activators; 340,000 tested, under 10 active;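 further: miR-21 action dims this reporter so a rising signal means less miR-21 action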
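Compounds were titrated across several concentrations (up to approximately 40 uM) and incubated 48 hours with HeLa miR-21-FLuc reporter cells (miR-21 target sequence downstream of FLuc, endogenous miR-21). Readout was firefly luciferase luminescence after lytic detection reagent.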
TCR activator = Activators of T cell receptors: qHTS campaign. primary human leukocytes, anti-CD3, IL-2 HTRF, 48 h. Potency, µM (top dose mostly 9.22 µM), usual class: activators. 330,000 tested, under 10 active. AID 504894, 2011
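IL-2 release read by HTRF sandwich (Eu cryptate donor, d2 acceptor, 665 nm emission) after 48 hr exposure of primary human leukocytes to compound together with anti-CD3 beads in the absence of co-stimulatory signals.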
Nrf2 activator = qHTS of Nrf2 Activators; AREc32 ARE-luciferase reporter (MCF7-derived line), luminescence, 24 h; Potency, µM (doses to about 46.1 µM), actives largely listed as activators; 0.31% of 410,000 active; AID 624171, 2012; further: nearly all actives have a fitted effect of over 65% in size
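Cells of the AREc32 ARE-luciferase line are plated in OPTI-MEM containing 5% FBS and left overnight at 37 deg C. Compounds are pinned in, incubation continues 24 hr, and firefly luciferase signal is then measured.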
Of the large screens only hits and unclear results are named; the others gave an inactive call. Sampled rows, rich in hits. Any-hit rate of the full collection: about 3.7%. Unless noted, the call rests on the fitted dose curve; in most records, active means well fitted curve in the direction sought with a large enough effect; inconclusive means small, poorly fitted or top-dose-only effect, or another doubt; inactive means no such curve, though single readings can be large; an effect the other way counts as inactive or inconclusive.

COc1ccc(OC)c(/C=C/C(=O)Nc2cccc(S(=O)(=O)N3CCCC3)c2)c1	Nrf2 block 13µM
O=C(Nc1cccc(C(F)(F)F)c1)Nc1ccc(N2CCCC2)c(S(=O)(=O)Nc2ccccc2Cl)c1	Nrf2 block 3.3µM, A549 viability inconclusive, miR-21 reporter inconclusive
COc1cc(O)c(C(CCN2CCCC(C)C2)c2ccc3c(c2)OCO3)c(OC)c1 (stereo unspecified)	none
CCOc1ccc(CN(C)C(=O)c2ccc3c(c2)NC(=O)C(C)S3)cc1OC (stereo unspecified)	Nrf2 block 16µM (no result: miR-21 reporter)
COc1ccc([C@H]2C[C@H](n3cc(COC(=O)c4ccccc4)nn3)[C@@H](O)CN2C(=O)c2cccs2)cc1	none (no result: Nrf2 block, A549 viability, miR-21 reporter, TCR activator)
O=S(=O)(O)c1ccc2c(N=Nc3ccc(S(=O)(=O)O)c4ccccc34)c(O)c(S(=O)(=O)O)cc2c1	none (no result: Nrf2 block, A549 viability, miR-21 reporter, TCR activator, Nrf2 activator)
Cc1ccc(Cn2nc(C)c(NC(=O)c3nn(C)cc3Cl)c2C)cc1	none
COc1ccc(C(=O)N/N=C(\Cc2ncc[nH]2)c2ccccc2)cc1	Nrf2 block inconclusive
Cc1cccc(NC(=O)Cn2c(=O)c3cccn3c3ccccc32)c1C	Nrf2 block 23µM (no result: TCR activator)
COc1ccc(NC(=O)c2oc3ccccc3c2NC(=O)c2cc(C)cc(C)c2)c(OC)c1	none (no result: TCR activator)
CCN1C(=O)C(CC(=O)NCCc2ccccc2)N(NC(=O)c2cccnc2)C1=S (stereo unspecified)	none
COc1ccccc1NS(=O)(=O)c1cc(NC(=O)c2cccnc2)ccc1N1CCCCC1	Nrf2 block 21µM (no result: ClpP mod, miR-21 reporter)
CC(C)c1ccc2oc(-c3ccc(Cl)c(NC(=O)Cc4ccccc4)c3)nc2c1	Nrf2 block inconclusive (no result: TCR activator)
CCc1ncc(C(O)c2ccc(Cl)cc2)n1Cc1ccccc1 (stereo unspecified)	ClpP mod inconclusive (no result: Nrf2 block, A549 viability, miR-21 reporter, TCR activator)
C=Cc1ccc(CSc2nc(-c3ccccc3Cl)nc3c2Cc2c(CO)cnc(C)c2O3)cc1	none (no result: TCR activator)
NC(=S)NNC(=O)Nc1ccc(Cl)c(Cl)c1	ClpP mod 22.4µM
COc1cc(C2C(C(=O)Nc3ccccc3C)=C(C)Nc3nc(SCc4cc(C)ccc4C)nn32)ccc1O (stereo unspecified)	Nrf2 block 16µM, A549 viability inconclusive (no result: TCR activator)
O=C1CCc2cc(S(=O)(=O)Nc3cccc4ccccc34)ccc2N1	Nrf2 block inconclusive (no result: ClpP mod, miR-21 reporter, TCR activator, Nrf2 activator)
O=C(N/N=C/c1c[nH]c2ccccc12)c1cc(-c2ccc(-c3ccccc3)cc2)n[nH]1	Nrf2 block inconclusive, A549 viability 18µM
O=C(O)CCC(NC(=O)c1cncc(O)c1)C(=O)O (stereo unspecified)	ClpP mod 25.1µM
Cc1ccc(N2C(=O)c3ccccc3NC2C(C)Cc2ccc3c(c2)OCO3)cc1 (stereo unspecified)	Nrf2 block inconclusive, ClpP mod 32µM
COc1ccc(/C=N/Nc2nncn2N)cc1Br	ClpP mod 16µM
COc1ccc(CCC(=O)Nc2cc3c4c(c2)CCC(=O)N4CCC3)cc1	none (no result: miR-21 reporter)
CCN(CC)CCCNC(=O)c1c2c(nc3ccccc13)C(=O)N(C1CCCCC1)C2	ClpP mod 14µM (no result: TCR activator)
O=C1c2ccccc2NC(c2cccc(Cl)c2)N1N=C1CCCCCC1 (stereo unspecified)	ClpP mod 20µM
NC(=O)c1c(NC(=O)c2ccccc2)sc2c1CCC2	Nrf2 block inconclusive (no result: ClpP mod)
Cc1nc(SCC(=O)NCCc2ccccc2)nc(C)c1C	ClpP mod 16µM
CCN(c1cccc(C)c1)S(=O)(=O)c1c(C)[nH]c(=O)[nH]c1=O	none
Cc1ccc(OCC(=O)NNc2c3ccccc3nc3ccccc23)cc1	Nrf2 block 18µM, A549 viability inconclusive
C/C(=N\NC(=O)c1ccc(Cl)cc1)c1ccccn1	Nrf2 block 3.7µM, A549 viability inconclusive, Nrf2 activator inconclusive (no result: ClpP mod)
Cc1ccc2c(c1)[nH]c1c(=O)n(Cc3ccccn3)cnc12	ClpP mod 32µM (no result: Nrf2 block)
CC(C)(C)C(=O)Nc1ccc(S(=O)(=O)N2CCC(c3nc4ccccc4[nH]3)CC2)cc1	none (no result: miR-21 reporter)
Cc1ccc2[nH]c3c(=O)n(CCN4CCOCC4)cnc3c2c1	Nrf2 block inconclusive, ClpP mod inconclusive
CCC(C(=O)Nc1cc(Cl)ccc1OC)n1nc(-c2ccccc2)ccc1=O (stereo unspecified)	Nrf2 block inconclusive (no result: TCR activator)
CN(c1ccccc1)S(=O)(=O)c1cccc(C(=O)Nc2cccc(C(=O)NC3CC3)c2)c1	none (no result: miR-21 reporter)
O=C(NC1CCCCC1)c1ccc(S(=O)(=O)NCc2ccco2)cc1	none
CCn1nc(C(=O)Nc2ccc3nc(C)sc3c2)c2ccccc2c1=O	Nrf2 block inconclusive, ClpP mod 20µM
Cn1c(C(=O)NCCCN2CCN(c3ccccc3F)CC2)cc2c(=O)[nH]c3ccccc3c21	Nrf2 block inconclusive, ClpP mod 32µM
CC(NC(=O)C1CCCC1)c1ccc(Br)cc1 (stereo unspecified)	Nrf2 block 25.9µM
Cn1c(-c2ccc(-c3ccccc3)cc2)c[nH]c1=S	Nrf2 block inconclusive, ClpP mod 13µM
CC(=O)N1CCN(c2ncnc3sc(-c4ccccc4)cc23)CC1	Nrf2 block inconclusive
Cc1ccc(S(=O)(=O)c2nc(-c3cccs3)oc2SC(C)c2ccccc2)cc1 (stereo unspecified)	none (no result: TCR activator)
O=C(CN(c1cccc(Cl)c1)S(=O)(=O)c1ccc(Cl)cc1)NCc1ccccn1	Nrf2 block 21µM, A549 viability inconclusive
OCCCc1cn(Cc2ccccc2)c2ccccc12	ClpP mod 18µM
COc1ccc(CCNC(=O)c2cc3n(n2)CCCN(Cc2ccc(C)cc2)C3=O)cc1OC	miR-21 reporter inconclusive (no result: Nrf2 block, TCR activator)
COc1ccc(N2CCN(c3ccc(NC(=O)C4CCCCC4)cc3C#N)CC2)cc1	ClpP mod 28µM (no result: Nrf2 block)
N#Cc1nc(Nc2ccc(Br)cc2)nc(NC2CCCC2)n1	Nrf2 block inconclusive (no result: ClpP mod, miR-21 reporter, TCR activator, Nrf2 activator)
Cc1ccc2cc(NC(=O)c3ccccc3C)ccc2n1	none
Cc1ccc(N2C(=O)CC(NNc3nc4ccccc4s3)C2=O)cc1C (stereo unspecified)	ClpP mod 13µM
CCN(c1cccc(C)c1)S(=O)(=O)c1ccc2[nH]c(=O)c(=O)[nH]c2c1	ClpP mod 22µM
C[C@H]1C(=O)N(S(=O)(=O)c2ccc([N+](=O)[O-])cc2)[C@H]1c1ccc(F)cc1	none (no result: ClpP mod, miR-21 reporter, TCR activator, Nrf2 activator)
O=C(/C=C/c1ccccc1)NC(=S)NNC(=O)c1cnccn1	Nrf2 block 7.31µM (no result: ClpP mod)
O=c1[nH]c(CN2CCCCC2)nc2c1C1(CCCCC1)Cc1ccccc1-2	none (no result: Nrf2 block)
Cc1ccccc1CNC(=O)c1sc2ncnc(N(C)C3CCCCC3)c2c1C	ClpP mod inconclusive (no result: Nrf2 block, TCR activator)
COc1cc(C(=O)N/N=C(\Cc2ncc[nH]2)c2ccccc2)cc(OC)c1OC	Nrf2 block 15µM, A549 viability inconclusive (no result: ClpP mod)
COc1cccc(CNC(=O)C2=C(C)C(=O)OC23CCN(C(C)=O)CC3)c1OC	Nrf2 block inconclusive (no result: TCR activator)
